± gives the standard deviation of the averaged measurements.
What follows are compounds tested on Listeria monocytogenes 10403S (assay: growth inhibition relative to ceftriaxone-alone control; higher = stronger potentiation of ceftriaxone growth inhibition). Details: 10 µM; ceftriaxone 1 ug/ml; 12 h.
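Note: End-point A600 read in BHI broth at 37 °C with 2% DMSO, inhibition computed as (1 − OD with compound plus ceftriaxone ÷ OD with ceftriaxone only) × 100.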

Row | Compound | growth inhibition [%]
1 | CCc1cccc(NC(=O)Nc2ccc(Oc3ccc4nc(NC(=O)OC)[nH]c4c3)cc2)c1 | 9.75 ± 3.1
2 | NS(=O)(=O)c1ccc(N/N=C2\C(=O)Nc3ccc(C(=O)NCCc4c[nH]cn4)cc32)cc1 | 14.1 ± 4.2
3 | CCS(=O)(=O)c1ccc(OC)c(Nc2ncc(-c3cccc(-c4ccccc4F)c3)o2)c1 | 2.03 ± 2.4
4 | Nc1ncnc2occ(-c3ccc(NC(=O)Nc4cccc(C(F)(F)F)c4)cc3)c12 | -12.9 ± 3.5
5 | O=C1NC(=O)C(N2CCc3ccccc32)=C1c1ccc(Cl)cc1 | 14.5 ± 6
6 | Cc1ncc(-c2ccnc(Nc3ccc(S(C)(=O)=O)cc3)n2)n1C(C)C | 97.4 ± 2.4
7 | Fc1ccc(-c2ncn(C3CCNCC3)c2-c2ccnc(Oc3ccccc3)n2)cc1 | -4.1 ± 5.5
8 | O=c1sn(-c2cccc3ccccc23)c(=O)n1Cc1ccccc1 [Tideglusib] | 89.5 ± 12
9 | NS(=O)(=O)c1cccc(N/C=C2\C(=O)Nc3ccccc32)c1 | -6.18 ± 1
10 | Cc1[nH]c(/C=C2\C(=O)Nc3ccc(S(=O)(=O)Cc4c(Cl)cccc4Cl)cc32)c(C)c1C(=O)N1CCC[C@@H]1CN1CCCC1 | 78 ± 5.2
11 | Nc1nonc1-c1nc2cnccc2n1C1CCCCC1 | 12.4 ± 3.9
12 | O=C1NC(=O)C(c2cccc(Cl)c2)=C1Nc1ccc(O)c(Cl)c1 | -7.55 ± 15
13 | C[C@]1(O)C[C@@H](c2nc(-c3ccc4ccc(-c5ccccc5)nc4c3)c3c(N)nccn32)C1 [Linsitinib (OSI-906)] | 56.8 ± 25
14 | N#Cc1c(NC(=O)c2ccccc2F)sc2c1CCCC2 | -3.06 ± 2.3
15 | Cc1ccc(NC(=O)c2ccc(CN3CCN(C)CC3)cc2)cc1Nc1nc(-c2cccnc2)cs1 [Masitinib (AB1010)] | 36.7 ± 26
16 | NS(=O)(=O)c1ccc(N/C=C2\C(=O)Nc3ccc4ncsc4c32)cc1 | -2.62 ± 4.2
17 | C[C@@H](Oc1cc(-n2cnc3ccc(CN4CCN(C)CC4)cc32)sc1C(N)=O)c1ccccc1C(F)(F)F | 88.5 ± 8.4
18 | CN(c1ncccc1CNc1nc(Nc2ccc3c(c2)CC(=O)N3)ncc1C(F)(F)F)S(C)(=O)=O | 41.8 ± 28
19 | CNC(=O)c1cncc(/C=C/c2ccccc2Cl)c1 | -3.04 ± 0.74
20 | NC(=O)c1ccc(Oc2nccc(-c3c(-c4ccc(F)cc4)ncn3C3CCNCC3)n2)cc1 | -2.66 ± 0.33
21 | COCC(=O)NC/C=C/c1ccc2ncnc(Nc3ccc(Oc4ccc(C)nc4)c(C)c3)c2c1 | -5.16 ± 23
22 | COc1cc(Nc2ncc3c(C)nc(-c4cccc(C(F)(F)F)c4)n3n2)cc(OC)c1OC | -2.03 ± 8.5
